Measured values reported in PubChem BioAssay AID1159580 (chemical genetic matrix, 2015).
Values joined by “and” are separate entries in the source; they are usually repeats but may differ in a detail not shown here. Identical values can stand only once. About 2,000 (36%) of roughly 5,500 compounds were called active. Another 18% or so got no clear call; they are omitted. Cut-off read from the data, not from the text of the source: active = normalized growth mostly below about 0.91 (no sharp cut-off); inconclusive = no clear call, values can overlap the other calls; inactive = mostly above about 0.92. This is one part of the list.

Assay: chemical genetic growth profiling, strain panel (AID 1159580);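 note: tested at 20 µM; growth read once vehicle control cultures reached saturation at 30 °C; 1 = growth at the plate median or of vehicle wells; lower values mean less growth of the strain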
Conditions: S. cerevisiae deletion strains, growth OD

Measured: normalized growth

CC1(C)C=Cc2cc3ccc(=O)oc3cc2O1
0.901 (inactive) and 0.867 (active): locus YJL095W, strain BCK1, stronger effect = lower value
0.984 (inactive) and 0.846 (active): locus YHR030C, strain SLT2, stronger effect = lower value
active: locus YBR009C, strain hhf1, stronger effect = lower value 0.875 | locus YBR023C, strain chs3, stronger effect = lower value 0.912 | locus YCL011C, strain gbp2, stronger effect = lower value 0.865 | locus YCL016C, strain dcc1, stronger effect = lower value 0.891 | locus YCL069W, strain vba3, stronger effect = lower value 0.915 | locus YDR001C, strain nth1, stronger effect = lower value 0.906 | locus YDR392W, strain spt3, stronger effect = lower value 0.58 | locus YDR502C, strain sam2, stronger effect = lower value 0.914 | locus YER015W, strain faa2, stronger effect = lower value 0.919 | locus YER155C, strain BEM2 (second series), stronger effect = lower value 0.565 | locus YGL086W, strain mad1, stronger effect = lower value 0.916 | locus YGL240W, strain doc1, stronger effect = lower value 0.863 | locus YHR079C, strain IRE1, stronger effect = lower value 0.818 | locus YHR142W, strain chs7, stronger effect = lower value 0.834 | locus YJL129C, strain trk1, stronger effect = lower value 0.778 | locus YJL164C, strain tpk1, stronger effect = lower value 0.9 | locus YJL166W, strain qcr8, stronger effect = lower value 0.896
inactive: locus YAL013W, strain DEP1, stronger effect = lower value 0.986 | locus YAL021C, strain ccr4, stronger effect = lower value 0.987 | locus YAL026C, strain drs2, stronger effect = lower value 0.963 | locus YAL030W, strain snc1, stronger effect = lower value 0.934 | locus YBL061C, strain skt5, stronger effect = lower value 0.972 | locus YBR021W, strain FUR4, stronger effect = lower value 0.95 | locus YBR171W, strain sec66, stronger effect = lower value 0.945 | locus YBR229C, strain ROT2, stronger effect = lower value 0.995 | locus YBR231C, strain swc5, stronger effect = lower value 0.958 | locus YBR279W, strain paf1, stronger effect = lower value 0.973 | locus YCL029C, strain bik1, stronger effect = lower value 0.967 | locus YCR088W, strain abp1, stronger effect = lower value 0.927 | locus YDL005C, strain med2, stronger effect = lower value 0.96 | locus YDL035C, strain GPR1, stronger effect = lower value 0.984 | locus YDL040C, strain nat1, stronger effect = lower value 0.962 | locus YDL074C, strain BRE1, stronger effect = lower value 0.919 | locus YDL101C, strain DUN1, stronger effect = lower value 0.987 | locus YDL134C, strain PPH21, stronger effect = lower value 0.947 | locus YDL185W, strain tfp1, stronger effect = lower value 0.975 | locus YDL192W, strain arf1, stronger effect = lower value 0.958 | locus YDR069C, strain doa4, stronger effect = lower value 0.958 | locus YDR101C, strain arx1, stronger effect = lower value 0.93 | locus YDR137W, strain rgp1, stronger effect = lower value 0.849 | locus YDR159W, strain sac3, stronger effect = lower value 0.959 | locus YDR162C, strain NBP2, stronger effect = lower value 0.976 | locus YDR195W, strain ref2 1.07 | locus YDR297W, strain sur2, stronger effect = lower value 0.965 | locus YDR318W, strain mcm21, stronger effect = lower value 0.935 | locus YDR334W, strain swr1, stronger effect = lower value 0.943 | locus YDR335W, strain msn5, stronger effect = lower value 0.919 | locus YDR388W, stronger effect = lower value 0.971 | locus YEL003W, strain gim4, stronger effect = lower value 0.951 | locus YEL037C, strain rad23, stronger effect = lower value 0.95 | locus YEL061C, strain CIN8 (second series), stronger effect = lower value 0.931 | locus YEL061C, strain CIN8, stronger effect = lower value 0.993 | locus YER016W, strain bim1, stronger effect = lower value 0.965 | locus YER110C, stronger effect = lower value 0.96 | locus YER111C, strain swi4, stronger effect = lower value 0.958 | locus YER155C, strain BEM2, stronger effect = lower value 0.973 | locus YER167W, strain BCK2, stronger effect = lower value 0.952 | locus YFR010W, strain ubp6, stronger effect = lower value 0.951 | locus YGL078C, strain dbp3, stronger effect = lower value 0.968 | locus YGL167C, strain pmr1, stronger effect = lower value 0.953 | locus YGL173C, strain kem1, stronger effect = lower value 0.949 | locus YGL227W, strain vid30, stronger effect = lower value 0.934 | locus YGL248W, strain PDE1, stronger effect = lower value 0.941 | locus YGL253W, strain hxk2, stronger effect = lower value 0.971 | locus YGR078C, strain PAC10, stronger effect = lower value 0.944 | locus YGR135W, strain pre9, stronger effect = lower value 0.907 | locus YGR252W, strain gcn5, stronger effect = lower value 0.818 | locus YHR013C, strain ard1, stronger effect = lower value 0.865 | locus YHR027C, strain rpn1, stronger effect = lower value 0.953 | locus YHR079C, strain IRE1 (second series), stronger effect = lower value 0.962 | locus YHR094C, strain hxt1, stronger effect = lower value 0.964 | locus YHR129C, strain ARP1, stronger effect = lower value 0.978 | locus YHR200W, strain rpn10, stronger effect = lower value 0.954 | locus YIL066C, strain RNR3, stronger effect = lower value 0.993 | locus YIL073C, strain SPO22, stronger effect = lower value 0.908 | locus YIL125W, strain kgd1, stronger effect = lower value 0.935 | locus YIR030C, strain dcg1, stronger effect = lower value 0.962 | locus YJL092W, strain hpr5, stronger effect = lower value 0.921 | locus YJL095W, strain BCK1 (second series), stronger effect = lower value 0.96 | locus YJL115W, strain asf1, stronger effect = lower value 0.921 | locus YJL134W, strain LCB3, stronger effect = lower value 0.991 | locus YJL154C, strain vps35, stronger effect = lower value 0.933 | locus YJL168C, strain set2, stronger effect = lower value 0.976 | locus YJL187C, strain SWE1 (second series), stronger effect = lower value 0.959 | locus YJL187C, strain SWE1, stronger effect = lower value 0.968 | locus YJR043C, strain POL32, stronger effect = lower value 0.972
